PubChem BioAssay (NCATS)
Inconclusive results are not listed. Activity calls are given as the source filed them. The call rests on the fitted dose curve; in most records, active means well fitted inhibition curve with a large enough effect; inconclusive means small, poorly fitted or top-dose-only effect; inactive means flat fitted curve, though single readings scatter.

The molecules below were run against Calcium and integrin-binding protein 1 (Homo sapiens) (UniProt Q99828) (assay: Primary qHTS for Identification of Calcium Integrin Binding Protein 1 (CIB1) Competitor (AID 1508620; further: top concentration of the series differs between compounds)). Settings: CIB1-GST / FITC-alphaIIb peptide fluorescence polarization; series mostly up to 114 µM; activity change, negative = inhibition: at the top concentration.
Chain of Calcium and integrin-binding protein 1 (Homo sapiens) (Q99828 whole entry, looked up): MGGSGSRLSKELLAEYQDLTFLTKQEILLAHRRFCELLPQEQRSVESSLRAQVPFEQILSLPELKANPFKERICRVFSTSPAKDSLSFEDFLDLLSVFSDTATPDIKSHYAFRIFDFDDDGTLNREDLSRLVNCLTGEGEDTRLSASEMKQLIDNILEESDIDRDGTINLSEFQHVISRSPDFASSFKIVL
Method in brief: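 Fluorescence polarization competition: GST-tagged CIB1 (1 uM final) preincubated with compound 15 min at room temperature, then FITC-labelled alphaIIb peptide (100 nM final) added. After 15 min at room temperature, polarization read at Ex 480/Em 540.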
On the % scale 0 is the no-effect control and ±100 the full control effect.

Row | Structure (SMILES) | activity change, negative = inhibition
1 | COc1ccc(C(=O)Nc2ccc(-c3nc4ccccc4[nH]3)cc2)cc1OC | -0.868% (inactive)
2 | O=C(CCc1ccccc1Br)NCCc1nc2ccccc2[nH]1 | 0.113% (inactive)
3 | CC1(C)CC2CC(C)(CN2S(=O)(=O)c2ccc(C(=O)Nc3ccc(Cl)cc3)cc2)C1 (configuration not stated) | 8.09% (inactive)
4 | Cc1ccc(S(=O)(=O)Nc2ccc(NS(=O)(=O)c3ccc(C)cc3)c3ncccc23)cc1 | -1.3% (inactive)
5 | O=C(NCc1ccccc1)C1CCN(c2nc(-c3ccc(Br)cc3)cs2)CC1 | -13.4% (inactive)
6 | Cc1ccccc1Nc1nc(C#N)nc(NC2CCCC2)n1 | -0.329% (inactive)
7 | CCOC(=O)c1cccc(-n2cnc(/C=C3\NC(=O)N(CC(=O)OC(C)(C)C)C3=O)c2)c1 | 2.05% (inactive)
8 | COc1ccc(-c2nc3ccccc3c(=O)n2Cc2ccc(CNC(=O)CO)cc2)cc1COc1ccc(NC(C)=O)cc1 | -8.89% (inactive)
9 | Cc1nc(-c2ccc(S(=O)(=O)Nc3ccc(C)c(C)c3)s2)cs1 | 3.06% (inactive)
10 | NC(=O)C1CCN(c2nc(-c3cccc(N)c3)cs2)CC1 | 2.57% (inactive)
11 | N#Cc1c(-c2ccc(C(F)(F)F)cc2)no[n+]1[O-] | -3.39% (inactive)
12 | Cc1ccc(OCCn2c(CCNC(=O)c3ccc4ccccc4c3)nc3ccccc32)cc1 | 34.1% (inactive)
13 | CN(Cc1ncc[nH]1)c1ncnc2ccc(-c3ccc4c(c3)OCO4)cc12 | -7.8% (inactive)
14 | COc1ccc(NS(=O)(=O)c2ccccc2C(=O)O)cc1 | -5.1% (inactive)
15 | Cc1cc(N[S+](=O)([O-])c2ccc(NC(=O)Cc3ccc(F)c(F)c3)cc2)no1 | -5.75% (inactive)
16 | Cc1cc(C)nc(NC(=S)N2CCN(c3nccc4occc34)CC2)c1 | -8.62% (inactive)
17 | CC(=O)Nc1cccc(OCc2cccc(C3Nc4ccccc4C(=O)N3Cc3ccco3)c2)c1 (configuration not stated) | -2.25% (inactive)
18 | CCOc1ccc(C(=O)Nc2ccc(-c3nn[nH]n3)cc2)cc1[N+](=O)[O-] | -15.1% (inactive)
19 | Cc1ccc(CNc2ncnc3ccc(-c4oc(-c5ccccc5)nc4C)cc23)o1 | -7.71% (inactive)
20 | NNc1ccc(NC(=O)c2cccs2)cn1 | -18.6% (inactive)
21 | Cc1cccc(C)c1OCc1cccc(C2Nc3ccccc3C(=O)N2Cc2ccco2)c1 (configuration not stated) | -0.231% (inactive)
22 | Cc1ccc(CNc2ccc(N3CCN(C)CC3=O)cc2)cc1 | -1.44% (inactive)
